Test results: PubChem BioAssay (NCI)
The panel holds about 83,000 compounds, 20% with a hit somewhere; the sample as a whole holds those more often.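 Step 1: grow cells in 96-well plates. Step 2: add test compound at a single concentration. Step 3: incubate 48 h. Step 4: record percent growth.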 Unmarked numbers belong to inactive results. Active and inactive are the calls of the source. How the source made its calls: active means growth percent below 10; inactive means the rest.

Key:
Experiment in all cases: NCI-60 one-dose screen, 48 h (100 = growth as untreated, 0 = no growth, -100 = all killed)
Conditions in all cases: 10 µM unless noted
[1] = tested on: NCI-H23 lung
[2] = tested on: NCI-H322M lung
[3] = tested on: HOP-62 NSCLC
[4] = tested on: NCI-H460 lung
[5] = tested on: HOP-92 NSCLC
[6] = tested on: NCI-H522 lung
[7] = tested on: A549/ATCC NSCLC
[8] = tested on: 786-0 renal
[9] = tested on: COLO 205 colon

Row | Compound | growth [1] | growth [2] | growth [3] | growth [4] | growth [5] | growth [6] | growth [7] | growth [8] | growth [9]
1 | C=C(C)[C@@H]1CC[C@]2(C(=O)N3CCN(C)CC3)CC[C@]3(C)[C@H](CC[C@@H]4[C@@]5(C)CC[C@H](OP(=O)(OCC)OCC)C(C)(C)[C@@H]5CC[C@]43C)[C@@H]12 | 83.1% | 101% | 96.2% | 91.3% | 63.8% | 81.7% | 75.6% | 70.3% | 90.8%
2 | Cn1cc(-c2nnc(N)nc2-c2c[nH]c3ccc(Br)cc23)c2cc(Br)ccc21 | 98.3% | 104% | 106% | 107% | 111% | 85.7% | 104% | 89.5% | 116%
3 | COc1ccc(C(=O)c2c(N)c(C#N)cn2-c2ccc(Cl)cc2Cl)cc1 | 93.3% | 93.8% | 99.7% | 100% | 101% | 90.3% | 93.4% | 103% | 109%
4 | COc1ccc(NC(=O)CCCCCCNC(=O)C(O)(O)C(F)(F)F)cc1 | 53.2% | 66.1% | 28.3% | 40.2% | 28.5% | 0.885% (active) | 46.3% | 52.9% | 9.56% (active)
5 | O=C(Nc1cc(C(F)(F)F)cc(C(F)(F)F)c1)Nc1ccc2oc(=O)ccc2c1 | -0.22% (active) | 13.4% | 23.9% | 6.36% (active) | -26.2% (active) | -13.5% (active) | 15.2% | 10.6% | -12.3% (active)
6 | O=C1Nc2cc(Cl)ccc2/C1=C\c1ccc(OCc2ccccc2)cc1 | 94.3% | 99.5% | 96.2% | 104% | 109% | 99.8% | 105% | 105% | 110%
7 | CC(=O)/C(N=Nc1ccc2oc(=O)ccc2c1)=C(\C)O | 27.5% | 55.1% | 26.2% | 14.6% | 2.61% (active) | 31% | 23.6% | 37.5% | 15.2%
8 | O=C(/C=C/c1cccc(C(F)(F)F)c1)Nc1cccc(C(F)(F)F)c1 | 33.1% | 79.9% | 58.4% | 13.9% | 7.77% (active) | 33.8% | 39% | 76.4% | 38.4%
9 | Cc1ccc2c(n1)C(=O)C(Cl)=C(Nc1cccc(C(F)(F)F)c1)C2=O | 52.3% | 108% | 141% | 101% | 107% | -28.8% (active) | 105% | 85.8% | 106%
10 | N/C(=N\C(N)=N\c1nc2ccccc2s1)c1ccc(Cl)cc1 | 75.1% | 88.3% | 1.11% (active) | 52.5% | 84.6% | 80.8% | 20.9% | 102% | 104%
11 | Nc1ncc(-c2ccc3ncnc(NCc4ccccc4)c3c2)cn1 | 55.4% | 8.77% (active) | – | 44.7% | 8.86% (active) | 23.8% | 41.3% | 31.3% | 69.3%
12 | COc1cc(C(=O)c2cc(C(C)=O)c3ccc(C)cn23)cc(OC)c1OC | 48.9% | 66% | 52.4% | 15.9% | 97% | 38.4% | 46.7% | 50.5% | 39.8%
